# Screening results from PubChem.
# TDP1 cell CPT: DT40-hTDP1 cell growth loss with CPT; Potency, µM (series often up to 46.2 µM), inactives show top-dose activity change, negative = growth inhibition, actives largely listed as inhibitors; chicken DT40 Tdp1-/-;hTDP1 cells + 20 nM CPT, ATP luminescence, 48 h; AID 686979; 12% of 420,000 active; note: potency is the fitted concentration of half-maximal effect; % is set by controls: 0 for no effect and ±100 for the full control effect; nearly all actives have a fitted effect of over 55% in size
#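 Chicken DT40 Tdp1-/- cells stably complemented with human TDP1 were seeded at 400 cells/well in medium containing 20 nM camptothecin, exposed to pin-transferred compounds, and grown at 37 °C for at least 48 hr. Viability was read as ATP luminescence.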
# D3 antag: D3 dopamine receptor (human) antagonism | P35462 | D3R cells, DiscoveRx beta-arrestin luminescence, antagonist mode; stronger effect = lower value | max response, negative = inhibition, % | 2.5% of 360,000 active | AID 652054; in the data active = max response below about -50%; inconclusive = no clear call, values can overlap the other calls; note: % is set by controls: 0 for no effect and ±100 for the full control effect
# Target sequence (P35462 whole entry, looked up): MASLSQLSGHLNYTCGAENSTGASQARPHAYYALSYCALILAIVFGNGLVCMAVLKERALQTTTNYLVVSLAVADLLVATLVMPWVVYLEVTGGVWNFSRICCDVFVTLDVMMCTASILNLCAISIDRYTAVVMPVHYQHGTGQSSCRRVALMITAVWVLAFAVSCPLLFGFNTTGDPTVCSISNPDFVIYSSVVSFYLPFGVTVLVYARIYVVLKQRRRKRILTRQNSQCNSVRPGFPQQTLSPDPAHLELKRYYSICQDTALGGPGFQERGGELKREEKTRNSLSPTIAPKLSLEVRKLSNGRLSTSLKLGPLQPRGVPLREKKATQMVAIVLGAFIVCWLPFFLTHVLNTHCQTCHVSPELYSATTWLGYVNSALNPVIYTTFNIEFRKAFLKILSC
#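 Cells plated overnight at 1500 cells/well, then exposed to library compounds with dopamine controls for 90 minutes at 37 degrees C. DiscoveRx reagent added for 30–60 minutes at room temperature; luminescence read, quantitative HTS format.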
# IL1B secr inh: inflammasome signaling inhibition, IL-1 beta readout. THP-1 LPS/ATP IL-1B secretion, AlphaLISA, 16 h; stronger effect = lower value. activity change, % at 57.5 µM. 4.7% of 360,000 active. AID 743279; in the data active = activity change below about -50%; inconclusive = mostly about -30% to -49%; note: % is set by controls: 0 for no effect and ±100 for the full control effect
#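 Secreted IL-1B measured by AlphaLISA bead assay after 16 h compound exposure of THP-1 cells; compounds (final up to 57.5 uM) added 1 h before LPS (250 ng/mL) and ATP (1.25 mM) stimulation; lower signal means less secretion.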
# DT40 TDP1 no CPT: qHTS for Inhibitors of human tyrosyl-DNA phosphodiesterase 1 (TDP1): qHTS in cells in absence of CPT; DT40 Tdp1-/- hTDP1 cells, no CPT, ATP luminescence, 48 h; 15% of 420,000 active; Potency, µM (series often up to 46.2 µM), for inactives: at the top dose activity change, negative = growth inhibition, most hits filed as inhibitors; AID 686978, 2013; note: potency is the fitted concentration of half-maximal effect; % is set by controls: 0 for no effect and ±100 for the full control effect; nearly all actives have a fitted effect of over 55% in size
#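 Stably hTDP1-transfected Tdp1-null chicken DT40 cells were treated with library compounds minus camptothecin and grown for at least 48 hr at 37 °C, after which cellular ATP was quantified by luminescence.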
# D3 ag: D3 dopamine receptor (human) agonism; D3R DiscoveRx beta-arrestin cells, luminescence, 90 min; 0.58% of 410,000 active; P35462; AID 652048; max activation, %; in the data active = max activation above about 30%; note: 0% is about no effect
#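 Cells at 1500/well, incubated overnight, then treated with pinned compounds (dopamine as control) for 90 min at 37 degrees C. DiscoveRx reagent added for 30 - 60 minutes at room temperature; luminescence read.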
# ClpP mod: qHTS Assay for Activators of ClpP. ATP-dependent Clp protease proteolytic subunit (Bacillus subtilis (strain 168)), P80244. purified B. subtilis ClpP, FRET peptide cleavage, 20 min. Potency, µM (titrated, usually from 57.5 µM), for the others: top-dose activity change, negative = active. 1.9% of 340,000 active; active = well fitted falling curve with a large enough effect; inconclusive = small, poorly fitted or top-dose-only effect; inactive = no such curve, though single readings can be large or run the other way; note: potency is the fitted concentration of half-maximal effect; the source files actives as falling curves though it sought activators and does not explain the sign; nearly all actives have a fitted effect of over 65% in size
#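 ClpP 10 microg/mL final, pH 8 Tris/KCl buffer with BSA, glycerol, Tween-20; compound pinned in; FRET-FV substrate; RT 20 min; Ex320/Em430; ΔFRET vs ADEP 5.8 microM, DMSO, no enzyme.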
# Starred values were filed as active, the others as inactive; ? = inconclusive; . = no result shown; [ ] = dose if it differs, or a comment. Most compounds without a hit are left out; they make up all but 21% or so of the library. Unless noted, calls come from the whole dose curve; as a rule, active = well fitted inhibition curve with a large enough effect; inconclusive = small, poorly fitted or top-dose-only effect; inactive = flat fitted curve, though single readings scatter.
SMILES,TDP1 cell CPT,D3 antag,IL1B secr inh,DT40 TDP1 no CPT,D3 ag,ClpP mod
Cn1c(=O)c2c(-c3ccc(Br)cc3)n(CCc3ccccc3)cc2n(C)c1=O,14.6µM*,.,.,?,1.4,4.1%
COc1ccc(N2CCN(C(=O)c3ccc4c(c3)N(Cc3cccc(Cl)c3)C(=O)c3ccccc3S4(=O)=O)CC2)cc1,-5.0%,.,.,-14.0%,-6.1,1.5%
COc1ccc(Nc2nc(NCC3CCCO3)c3ccccc3n2)c(OC)c1 (stereo not drawn),16.4µM*,-22.7,.,14.6µM*,-1.2,.
CCn1c2ccccc2c2cc(CN3CCN(Cc4ccc(OC)c(OC)c4)CC3)ccc21,18.4µM*,.,.,23.1µM*,-12.7,?
Cc1ccc(C)c(CN2CCC(CNC(=O)Nc3cccc(Cl)c3C)CC2)c1,?,?,-64.8*,?,-17.5,.
COC1CCC2(C)C(=CCC3C4CC(O)CC4(C)CCC32)C1 (stereo not drawn),20.6µM*,8.2,6.4,20.6µM*,-2.1,1.4%
CCOc1ccc(/C(O)=C2/C(=O)C(=O)N(c3ncccn3)C2c2ccccc2)cc1 (stereo not drawn),?,2.1,13.0,-1.5%,-2.5,-2.7%
CC1=NN(C(=O)CCc2ccccc2)C(O)(c2ccncc2)C1 (stereo not drawn),2.9%,-0.1,-4.1,16.8%,5.1,-2.5%
COc1cc(-c2nc3ccc(C)cn3c2Nc2ccc(Cl)cc2)ccc1O,16.4µM*,.,.,18.4µM*,-0.7,3.9%
Cc1cc(OCc2cn3cccnc3n2)ccc1Cl,-1.1%,-6.2,-15.3,-9.2%,-16.6,15.8µM*
COc1ccc(Cl)cc1NC(=O)Cn1c(=O)oc2ccccc21,7.8%,-1.2,28.0,?,0.8,-0.7%
COc1ccc(-n2c3c(c(=O)[nH]c2=O)C(NS(=O)(=O)c2ccc(Cl)cc2)(C(F)(F)F)C(=O)N3)cc1 (stereo not drawn),-16.0%,-7.5,-11.8,-4.8%,-3.9,.
COc1ccc(N2CCN(Cc3nc4c(c(=O)n(C)c(=O)n4C)n3Cc3ccccc3C)CC2)cc1,18.4µM*,5.9,10.4,16.4µM*,-5.7,0.3%
Oc1ccc(/C=N/Nc2nc(N3CCCC3)nc(N3CCCC3)n2)cc1O,?,10.4,34.0,5.8µM*,1.2,.
COC(=O)c1ccccc1-c1cc(C)cc2c1OC(CNC(=O)c1cnc(C)cn1)C2 (stereo not drawn),-11.6%[9.04 µM],.,.,18.4µM*,.,.
O=C(Nc1ccc(-c2n[nH]c(=S)o2)cc1)c1ccccc1Br,1.1%,7.6,44.3,-14.7%,3.1,-7.5%
CN(Cc1ccccc1O)CC1CCCN(CCc2ccc(Cl)cc2)C1 (stereo not drawn),?,-54.6*,-14.2,?,-5.5,-1.0%
Cc1nnc(NC(=O)CSc2nc3c([nH]c4ccccc43)c(=O)n2-c2ccc(Cl)cc2)s1,?,.,.,?,0.8,-14.9%
Cc1sc2ncnc(N3CCC(C(=O)Nc4ccc(Cl)cc4Cl)CC3)c2c1C,?,-12.2,14.0,18.4µM*,-9.9,-7.4%
Cc1c(C(=O)N2CCN(S(=O)(=O)c3cccs3)CC2)oc2ccc(F)cc12,?,0.9,-10.5,16.4µM*,0.2,0.8%
CCN(CC)CCN1C(=O)c2ccccc2NC1c1cccc(F)c1 (stereo not drawn),?,-26.9,12.5,-14.8%,-0.5,?
COC(=O)c1cnc(N)s1,-10.3%,0.9,1.6,-11.5%,-1.1,.
O=C(c1ccccn1)N1CCN(c2ccc(C(F)(F)F)cn2)CC1,-29.8%,12.0,-8.3,?,19.9,?
CC(=O)Nc1ccc(NC(=O)C(C)OC(=O)CCSc2ccccc2Cl)cc1 (stereo not drawn),-27.9%,-0.1,-16.2,?,0.3,-2.9%
